Records with an inconclusive call do not appear. Calls of active or inactive are those of the source. Unless noted, no rule for the calls is given here.
Legend:
[1] = qHTS profiling of the MIPE4 collection as inhibitors of Plasmodium falciparum (DD2) proliferation (AID 743345); details: P. falciparum Dd2 in erythrocytes, SYBR Green DNA, 72 h; at 28.5 µM (top of the series) unless noted
In short: (§1)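 Parasite DNA was quantified by SYBR Green I fluorescence (ex 485, em 535 nm) after overnight lysis in saponin/Triton buffer at room temperature. Cultures at 0.3% parasitemia and 2.5% hematocrit were first exposed to compound for 72 h at 37 C; signals were normalised to artemisinin (0.29 uM) and vehicle wells.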

[2] = qHTS profiling of the MIPE4 collection as inhibitors of Plasmodium falciparum (DD2) proliferation (Rep 2) (AID 743346); details: P. falciparum Dd2 in erythrocytes, SYBR Green DNA, 72 h; at 28.5 µM (top of the series) unless noted
In short: as §1

[3] = High-throughput drug toxicity screening in the BPDCN cell line Gen2.2 (AID 1224824); details: Gen2.2 BPDCN cells; at 45.8 µM (top of the series) unless noted;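 also: cells exposed to compounds for 48 h before reading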
In short: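 Gen2.2, 500 cells/well, phenol red-free RPMI/10% FBS/Pen-Strep; 48 h cpd, 37 °C/5% CO2; CTG lum, 15 min RT. Norm: DMSO = 100%, bortezomib 9.2 uM final = 0%.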

[4] = High-throughput drug toxicity screening in the BPDCN cell line Cal-1 (AID 1224825); details: Cal-1 BPDCN cell viability, qHTS; at 45.8 µM (top of the series) unless noted;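 also: cells exposed to compounds for 48 h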
In short: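 Percent activity derived from CellTiter-Glo luminescence, scaling DMSO to 100% and 9.2 uM final bortezomib to 0%. BPDCN Cal-1 cells (500/well, RPMI plus 10% FBS) incubated with compounds 48 hours at 37C before reading.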

[5] = qHTS assay for measurement of the activity of small molecule inhibitors on Zika virus induced Caspase-3 activity in human iPSC derived neural progenitor cells (hNPCs) (AID 1224857; active = well fitted curve in the direction sought with a large enough effect; an effect the other way counts as inactive or inconclusive; also: % of control where 0% means no effect; nearly all actives have a fitted effect of over 65% in size)
In short: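 Percent inhibition of virus-induced caspase-3/7 luminescence (Caspase-Glo), scaled between uninfected cells and Zika-infected cells. hNPCs received compound 1 hr before ZIKV at 2 FFU/cell, with 6 hours infection at 37 C.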

[6] = qHTS profiling of the MIPE4 collection as inhibitors of Plasmodium falciparum (3D7) proliferation (AID 743344);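 also: scaled between DMSO vehicle wells and 0.29 µM artemisinin as full inhibition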; details: P. falciparum 3D7 in erythrocytes, SYBR Green DNA fluorescence, 72 h; at 28.5 µM (top of the series) unless noted
In short: as §1

[7] = qHTS profiling of the MIPE4 collection as inhibitors of Plasmodium falciparum (HB3) proliferation (AID 743347);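 also: plate controls were DMSO vehicle wells for no effect and artemisinin wells for full effect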; details: P. falciparum HB3 in erythrocytes, SYBR Green DNA, 72 h; at 28.5 µM (top of the series) unless noted
In short: as §1

[8] = biological target: T1, Hexokinase-4 (Homo sapiens) + Glucokinase regulatory protein (Homo sapiens) (UniProt P35557+Q14397); experiment: qHTS assay for inhibitors of recombinant human GCK-GKRP interaction: Diaphorase-coupled assay (AID 743205; active = well fitted curve in the direction sought with a large enough effect; an effect the other way counts as inactive or inconclusive)
In short: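 Inhibitors of the GCK–GKRP complex relieve GKRP suppression of GCK, detected through a G6PDH–diaphorase cascade reducing resazurin. Human GST-GCK and FLAG-GKRP are used at 10 nM with 5 mM glucose and 0.4 mM ATP.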

[9] = biological target: T1, Hexokinase-4 (Homo sapiens) + Glucokinase regulatory protein (Homo sapiens); experiment: qHTS assay for inhibitors of recombinant human GCK-GKRP interaction: ADP-Glo assay (AID 743206; active = well fitted curve in the direction sought with a large enough effect; an effect the other way counts as inactive or inconclusive;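 also: plate controls were DMSO plus enzyme for no effect and no enzyme for full effect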)
In short: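 Pin-transferred compounds meet a 15 nM GST-GCK/15 nM FLAG-GKRP/2 uM S6P mix (dispense concentrations). ATP is then added to 0.4 mM final with 5 mM glucose, and the reaction runs 60 min at room temperature. ADP is quantified luminescently.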

[10] = biological target: T1, Hexokinase-4 (Homo sapiens) + Glucokinase regulatory protein (Homo sapiens); experiment: qHTS assay for inhibitors of recombinant human GCK-GKRP interaction: HTRF assay (AID 743207; active = well fitted curve in the direction sought with a large enough effect; an effect the other way counts as inactive or inconclusive;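 also: 0% = DMSO with GCK present and -100% = DMSO wells lacking GCK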)
In short: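 Steps: dispense GCK–GKRP complex (5 nM each, GST- and FLAG-tagged) with 2 uM S6P; pin in compounds; add XL665/Eu-cryptate-labelled antibodies; incubate 60 min at room temperature; read time-resolved FRET at 665 and 615 nm.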

[11] = qHTS Assay for Identifying Gametocytocidal Compounds (AID 743244; active = well fitted curve in the direction sought with a large enough effect; an effect the other way counts as inactive or inconclusive;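 also: % is scaled to controls: 0 for no effect and ±100 for the full control effect; actives lower the fluorescent signal which means gametocytes are killed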); details: P. falciparum 3D7 stage III-V gametocytes, alamarBlue, 72 h; max response: stronger effect = lower value
In short: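 Viability read-out was resazurin reduction (alamarBlue, 24 h) measured at Ex 525/Em 598 nm. Beforehand, late-stage (III-V) 3D7 P. falciparum gametocytes at 20,000 cells/well were incubated with compound 72 h at 37C under 5% CO2.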

T1 sequence (P35557 whole entry, looked up): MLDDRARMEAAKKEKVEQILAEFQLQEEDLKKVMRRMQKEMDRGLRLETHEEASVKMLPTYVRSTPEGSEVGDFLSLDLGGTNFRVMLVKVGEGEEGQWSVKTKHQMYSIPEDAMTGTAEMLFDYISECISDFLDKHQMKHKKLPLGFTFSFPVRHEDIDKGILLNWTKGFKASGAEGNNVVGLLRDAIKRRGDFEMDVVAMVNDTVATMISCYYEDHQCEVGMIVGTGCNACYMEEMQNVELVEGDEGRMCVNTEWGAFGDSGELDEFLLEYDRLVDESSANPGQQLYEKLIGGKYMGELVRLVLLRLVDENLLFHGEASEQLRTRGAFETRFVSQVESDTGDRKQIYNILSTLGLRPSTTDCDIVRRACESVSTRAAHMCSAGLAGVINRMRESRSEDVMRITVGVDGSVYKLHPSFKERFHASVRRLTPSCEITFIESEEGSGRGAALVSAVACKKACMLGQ
T1 sequence (Q14397 whole entry, looked up): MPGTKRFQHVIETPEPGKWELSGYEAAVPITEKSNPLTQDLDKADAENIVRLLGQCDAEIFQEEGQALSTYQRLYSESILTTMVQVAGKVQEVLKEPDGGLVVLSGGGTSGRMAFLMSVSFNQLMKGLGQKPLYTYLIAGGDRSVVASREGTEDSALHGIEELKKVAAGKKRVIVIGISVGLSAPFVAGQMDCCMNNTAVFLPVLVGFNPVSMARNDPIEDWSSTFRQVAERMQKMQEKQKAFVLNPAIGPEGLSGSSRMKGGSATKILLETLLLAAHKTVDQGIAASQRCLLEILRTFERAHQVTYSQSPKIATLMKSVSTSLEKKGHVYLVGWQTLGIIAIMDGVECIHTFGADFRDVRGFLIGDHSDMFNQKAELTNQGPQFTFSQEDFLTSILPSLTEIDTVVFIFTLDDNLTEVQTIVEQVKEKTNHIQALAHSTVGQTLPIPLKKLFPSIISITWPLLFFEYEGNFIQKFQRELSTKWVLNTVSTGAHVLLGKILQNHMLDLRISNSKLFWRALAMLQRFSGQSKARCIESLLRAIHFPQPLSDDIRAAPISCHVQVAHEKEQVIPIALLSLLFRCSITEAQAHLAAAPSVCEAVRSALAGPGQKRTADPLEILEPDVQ

Structure (SMILES) | parasite growth remaining, % of DMSO control (lower = more inhibition) [1] [%] | parasite growth, % of control (lower = inhibition) [2] [%] | cell viability, % of control (lower = more cytotoxic) [3] [%] | viability (% of control) [4] [%] | Potency [5] | parasite growth, % of DMSO control [6] [%] | growth, % of control [7] [%] | outcome [8] | outcome [9] | outcome [10] | max response [11]
Cc1nc(NC(=O)N2CCC[C@@H]2C(N)=O)sc1-c1csc(C(C)(C)C)n1 | 80.7 | 28.5 | 14.1 | 55.1 | inactive |  |  |  |  |  | 
CN(C)N=Nc1nc[nH]c1C(N)=O | 94.4 | 87.6 | 123 | 121 | inactive | 86.1 | 61.9 |  |  |  | 
O=C(O)CCC=CCC[C@@H]1[C@H](N2CCCCC2)[C@@H](O)C[C@@H]1OCc1ccc(-c2ccccc2)cc1 | 92.8 | 62.3 | 169 | 63 | inactive | 67.9 | 63 |  |  |  | 
NC(=O)c1noc([C@H](CCCC2CCCCC2)CC(=O)NO)n1 | 125 | 30.9 | 20 | 7.18 | inactive | 33.9 | 48.3 |  |  |  | 
c1ccc(-c2oc3ncnc(NC[C@@H]4CCCO4)c3c2-c2ccccc2)cc1 | 72.4 | 41.6 | 343 | 42.1 | inactive | 36.2 | 19.8 |  |  |  | 
COc1cc([C@H]2Oc3cc([C@H]4Oc5cc(O)cc(O)c5C(=O)[C@H]4O)ccc3O[C@H]2CO)ccc1O | 18.5 | 16.1 | 181 | 85.4 | inactive | 7.9 | 12.9 |  |  |  | 
O=c1[nH]nc(OCCCc2ccc(Cl)cc2)c(NCc2cccnc2)c1Br | 6.08 | 30.4 | 9.32 | 8.48 | inactive | 6.4 | 10.3 |  |  |  | 
C[C@H]1O[C@@H](n2cc(F)c(=O)[nH]c2=O)[C@H](O)[C@H]1O | 13.5 | 7.59 | 170 | 28.4 | inactive | 22.6 | 53 | inactive | inactive | inactive | 6.51% (inactive)
CN1CCN2c3ncccc3Cc3ccccc3C2C1 (configuration not stated) | 93.6 | 50.4 | 260 | 112 | inactive | 85.3 | 75.6 |  |  |  | 6.21% (inactive)
CC1(C)OC2CC3C4CC(F)C5=CC(=O)C=CC5(C)C4C(O)CC3(C)[C@]2(C(=O)CO)O1 (some centres not stated) | 89.8 | 7.06 | 77.5 | 52 | inactive |  | 47.9 |  |  |  | 

Source: PubChem BioAssay (NCATS)
